# PubChem BioAssay (Tox21)
# Several values for one entry are separate records, joined by “and”; a condition that tells them apart may be missing. Equal entries are not always repeated. Inconclusive results are not listed. Entries that show only a call come without a potency. Some compounds were tested as several samples or in several runs, with calls that do not always agree. Activity calls are given as the source filed them. Unless noted, calls come from the whole dose curve.
# Tests used:
# [1] = Nuclear factor erythroid 2-related factor 2/antioxidant responsive element (Nrf2/ARE) small molecule agonists: luciferase reporter gene qHTS assay in human keratinocytes (AID 1919969); details: KeratinoSens HaCaT ARE-luciferase, luminescence, 24 h; series mostly up to 92.4 µM; note: nearly all actives have a fitted effect of over 35% in size; note: potency is the fitted concentration of half-maximal effect
# [2] = target: Gonadotropin-releasing hormone receptor (Homo sapiens) (UniProt P30968); test: Human gonadotropin-releasing hormone receptor (GnRHR) small molecule agonists, calcium flux assay in GnRHR-HEK293 cells (AID 1920063); details: calcium flux fluorescence, agonist mode; series mostly up to 57.6 µM; note: nearly all actives have a fitted effect of over 35% in size
# Sequence of Gonadotropin-releasing hormone receptor (Homo sapiens) (P30968 whole entry, looked up): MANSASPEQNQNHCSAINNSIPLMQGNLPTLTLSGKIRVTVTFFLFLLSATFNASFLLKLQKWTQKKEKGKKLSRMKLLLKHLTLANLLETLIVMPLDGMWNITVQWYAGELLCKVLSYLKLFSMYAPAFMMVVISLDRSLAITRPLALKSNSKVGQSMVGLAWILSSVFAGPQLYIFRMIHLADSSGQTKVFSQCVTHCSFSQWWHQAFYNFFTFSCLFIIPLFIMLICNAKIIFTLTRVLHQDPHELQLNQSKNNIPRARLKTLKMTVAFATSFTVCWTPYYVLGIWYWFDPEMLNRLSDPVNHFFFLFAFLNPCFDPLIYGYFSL
# Method in brief: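 Agonist activity was measured as intracellular calcium flux in HEK293 cells engineered to stably express human GnRHR. After dye loading for 1 hour at 37 C, compounds in DMSO were added and fluorescence was followed for 3 minutes.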
# [3] = target: KiSS-1 receptor (Homo sapiens) (UniProt Q969F8); test: Human kisspeptin (KISS1R) small molecule agonists, calcium flux assay in KISS1R-HEK293 cells (AID 1920064; active = well fitted activation curve with a large enough effect in the repeat runs); details: KISS1R-HEK293, calcium flux fluorescence, agonist; series mostly up to 76.8 µM
# Sequence of KiSS-1 receptor (Homo sapiens) (Q969F8 whole entry, looked up): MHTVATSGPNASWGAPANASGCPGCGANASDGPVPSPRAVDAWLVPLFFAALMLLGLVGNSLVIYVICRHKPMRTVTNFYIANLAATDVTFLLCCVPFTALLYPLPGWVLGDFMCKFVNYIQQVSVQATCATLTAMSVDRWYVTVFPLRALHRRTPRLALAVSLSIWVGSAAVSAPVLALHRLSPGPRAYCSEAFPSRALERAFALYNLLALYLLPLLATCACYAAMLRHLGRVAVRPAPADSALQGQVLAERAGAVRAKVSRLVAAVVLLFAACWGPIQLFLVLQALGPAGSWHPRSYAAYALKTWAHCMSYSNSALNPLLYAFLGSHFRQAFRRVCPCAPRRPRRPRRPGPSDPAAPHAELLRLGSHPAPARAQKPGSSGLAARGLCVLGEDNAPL
# Method in brief: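 Agonist activity is monitored as intracellular calcium rise in engineered HEK293 cells carrying human KISS1R. Cells are dye-loaded for 1 h at 37 C before compound addition, and fluorescence is recorded for 3 min.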
# [4] = G protein-coupled receptor (GPCR) small molecule agonists, calcium flux assay: HEK293 wild type cell line counter screen (AID 1920065); details: HEK293 WT calcium flux, fluorescence, agonist mode; series mostly up to 57.6 µM
# Method in brief: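 Seed cells, incubate 18 h (37 C, 5% CO2); add calcium dye, 1 h at 37 C; pin-transfer compounds, ATP control or DMSO; read fluorescence 480/540 nm each second for 3 min.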
# [5] = p53 small molecule agonists, cell-based qHTS assay with human liver microsomes (AID 1963577); details: HCT-116 p53RE-bla with human liver microsomes, ratio, 16 h; series mostly up to 66 µM
# Method in brief: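 p53RE-bla reporter cells were pre-incubated 5 h at 37 C, then treated with compounds plus human liver microsomes (0.5 mg/mL final) and NADPH (0.5 mg/mL final) for 16 h at 37 C. Beta-lactamase activity was read by LiveBLAzer fluorescence after 2 h at room temperature.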
# [6] = p53 small molecule agonists, cell-based qHTS assay with human liver microsomes: qHTS cell viability counter screen (AID 1963579); details: p53RE-bla HCT-116 viability, ATP luminescence, 16 h, HLM; series mostly up to 66 µM; note: nearly all actives have a fitted effect of over 45% in size
# Method in brief: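 p53RE-bla cells (4,000/well) were pre-incubated 5 h at 37 C, then given compounds in DMSO plus human liver microsomes (0.5 mg/mL final) and NADPH (0.5 mg/mL final) for 16 h at 37 C. Viability was read by CellTiter-Glo luminescence.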
# [7] = p53 small molecule agonists, cell-based qHTS assay with rat liver microsomes: qHTS cell viability counter screen (AID 1963580); details: p53RE-bla HCT-116 + rat microsomes, ATP viability, 16 h; series mostly up to 66 µM; note: nearly all actives have a fitted effect of over 45% in size
# Method in brief: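 Rat liver microsome (0.5 mg/mL final) and NADPH (0.5 mg/mL final) co-incubation with compounds for 16 h at 37 C on HCT-116 p53RE-bla cells; cytotoxicity taken from intracellular ATP luminescence.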
# [8] = p53 small molecule agonists, cell-based qHTS assay (AID 1963582; active = well fitted activation curve with a large enough effect in the signal ratio in the repeat runs, not every such curve was filed as active; the % refers to the signal ratio); details: HCT-116 p53RE-bla reporter, beta-lactamase FRET ratio, 16 h; series mostly up to 66 µM
# Method in brief: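 Cells carrying a p53-responsive bla reporter are treated with test compounds for 16 h at 37 C; beta-lactamase activity is then detected with LiveBLAzer B/G FRET substrate after 2 h at room temperature.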
# [9] = target: 5-hydroxytryptamine receptor 2A (Homo sapiens) (UniProt P28223); test: 5-hydroxytryptamine receptor 2A (HTR2A) small molecule antagonists, cell-based qHTS assay (AID 1963586); details: HTR2A-CHO cells, DOI-induced calcium flux, fluorescence; series mostly up to 61.5 µM; note: nearly all actives have a fitted effect of over 45% in size; note: potency is the fitted concentration of half-maximal effect
# Sequence of 5-hydroxytryptamine receptor 2A (Homo sapiens) (P28223 whole entry, looked up): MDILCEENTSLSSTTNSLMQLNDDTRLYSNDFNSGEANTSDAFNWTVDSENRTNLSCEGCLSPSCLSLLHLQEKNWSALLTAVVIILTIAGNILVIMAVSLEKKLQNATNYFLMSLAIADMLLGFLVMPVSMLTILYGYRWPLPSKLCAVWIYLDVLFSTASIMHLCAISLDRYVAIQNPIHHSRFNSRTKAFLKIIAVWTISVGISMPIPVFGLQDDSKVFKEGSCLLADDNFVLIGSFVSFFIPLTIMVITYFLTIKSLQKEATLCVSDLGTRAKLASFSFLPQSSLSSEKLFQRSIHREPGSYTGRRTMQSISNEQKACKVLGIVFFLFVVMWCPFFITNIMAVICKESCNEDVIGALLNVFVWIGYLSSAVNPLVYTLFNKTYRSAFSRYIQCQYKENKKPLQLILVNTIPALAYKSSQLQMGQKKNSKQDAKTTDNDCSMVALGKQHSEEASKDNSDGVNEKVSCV
# Method in brief: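 CHO cells stably expressing human HTR2A were plated for 18 h at 37 C, then loaded with calcium dye for 1 h. Compounds were preincubated 5 min at room temperature before DOI (4 nM solution) was added. Kinetic fluorescence was read for 3 min.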
# [10] = target: 5-hydroxytryptamine receptor 2A (Homo sapiens) (UniProt P28223); test: 5-hydroxytryptamine receptor 2A (HTR2A) small molecule agonists, cell-based qHTS assay (AID 1963587); details: HTR2A-CHO cells, calcium flux fluorescence, agonist mode; series mostly up to 76.8 µM; note: nearly all actives have a fitted effect of over 30% in size; note: potency is the fitted concentration of half-maximal effect
# Method in brief: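 Kinetic calcium-flux fluorescence (2 min, 1 sec intervals) after compound addition in agonist mode. HTR2A-CHO cells were cultured 18 h, then dye-loaded 1 h at 37 C.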
# [11] = target: Muscarinic acetylcholine receptor M1 (Homo sapiens) (UniProt P11229); test: Cholinergic receptor muscarinic 1 (CHRM1) small molecule antagonists, cell-based qHTS assay (AID 1963588); details: CHRM1-CHO antagonist mode, calcium flux fluorescence; series mostly up to 61.5 µM; note: nearly all actives have a fitted effect of over 40% in size
# Sequence of Muscarinic acetylcholine receptor M1 (Homo sapiens) (P11229 whole entry, looked up): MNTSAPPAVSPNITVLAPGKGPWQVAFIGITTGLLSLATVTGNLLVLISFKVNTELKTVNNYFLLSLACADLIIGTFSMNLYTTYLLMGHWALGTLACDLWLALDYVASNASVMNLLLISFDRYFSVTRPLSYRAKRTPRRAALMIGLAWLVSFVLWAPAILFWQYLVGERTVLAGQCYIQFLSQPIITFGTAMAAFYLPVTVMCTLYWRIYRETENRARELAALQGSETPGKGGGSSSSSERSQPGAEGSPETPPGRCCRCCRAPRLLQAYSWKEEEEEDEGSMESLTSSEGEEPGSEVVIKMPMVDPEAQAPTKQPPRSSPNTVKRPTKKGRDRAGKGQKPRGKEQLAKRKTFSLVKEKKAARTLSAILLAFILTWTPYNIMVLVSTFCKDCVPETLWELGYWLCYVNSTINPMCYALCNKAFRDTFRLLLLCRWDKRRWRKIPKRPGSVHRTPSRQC
# Method in brief: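 Compounds were tested at 15 concentrations in three independent runs. Dye-loaded CHRM1-CHO cells were exposed 5 min at room temperature before stimulation by acetylcholine added at 50nM. Intracellular calcium was read kinetically on FDSS for 3 min.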
# [12] = target: Muscarinic acetylcholine receptor M1 (Homo sapiens) (UniProt P11229); test: Cholinergic receptor muscarinic 1 (CHRM1) small molecule agonists, cell-based qHTS assay (AID 1963589); details: CHRM1-CHO cells, agonist mode, calcium flux fluorescence; series mostly up to 76.8 µM; note: nearly all actives have a fitted effect of over 35% in size
# Method in brief: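 Cells were plated and incubated 18 h at 37 C/5% CO2, loaded with calcium dye for 1 h at 37 C, then treated with compounds in DMSO. Fluorescence was recorded kinetically at 1 sec intervals.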
# [13] = cAMP Responsive Elements (CRE) small molecule agonists, cell-based qHTS assay (AID 1963590); details: CRE-bla HEK293T, beta-lactamase FRET ratio, 3 h; series mostly up to 92.4 µM
# Method in brief: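 Cells carrying a CRE-driven beta-lactamase reporter (HEK 293T) are seeded, incubated overnight (18 h), and treated with test compounds for 3 h at 37 C; reporter activity is then detected with a FRET substrate after 2 h at room temperature.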
# [14] = cAMP Responsive Elements (CRE) small molecule antagonists, cell-based qHTS assay (AID 1963591; active = well fitted inhibition curve with a large enough effect in the signal ratio in the repeat runs, not every such curve was filed as active; the % refers to the signal ratio); details: CRE-bla HEK293T, beta-lactamase FRET ratio; series mostly up to 92.4 µM
# Method in brief: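 Cells (CRE-bla HEK 293T, DMEM with 10% dialyzed FBS and 25 mM HEPES) are seeded and incubated 18 h. Compounds are added with NKH477 agonist at 0.25 uM final for 3 h, then FRET substrate for 2 h.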
# [15] = target: Beta-2 adrenergic receptor (Homo sapiens) (UniProt P07550); test: Adrenergic beta2 receptor (ADRB2) small molecule antagonists, cell-based qHTS assay (AID 1963592); details: CHO-ADRB2 cells, isoproterenol-stimulated cAMP HTRF ratio, 0.5 h; series mostly up to 92.4 µM; note: nearly all actives have a fitted effect of over 50% in size
# Sequence of Beta-2 adrenergic receptor (Homo sapiens) (P07550 whole entry, looked up): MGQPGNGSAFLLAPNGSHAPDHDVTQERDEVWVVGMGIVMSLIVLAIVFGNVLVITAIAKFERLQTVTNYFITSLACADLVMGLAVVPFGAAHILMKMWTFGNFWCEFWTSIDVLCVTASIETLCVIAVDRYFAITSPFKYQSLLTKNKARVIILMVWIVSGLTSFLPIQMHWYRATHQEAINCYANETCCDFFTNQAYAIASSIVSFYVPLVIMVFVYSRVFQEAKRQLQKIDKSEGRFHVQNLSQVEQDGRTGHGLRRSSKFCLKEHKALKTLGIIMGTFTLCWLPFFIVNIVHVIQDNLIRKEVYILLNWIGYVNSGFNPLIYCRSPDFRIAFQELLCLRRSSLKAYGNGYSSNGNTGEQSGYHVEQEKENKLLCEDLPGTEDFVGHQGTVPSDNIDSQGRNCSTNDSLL
# Method in brief: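 Assay format: CHO-ADRB2 cells, 18-20hr seeding at 37C/5% CO2, then compound plus 1nM isoproterenol agonist mix for 0.5hr RT. Homogeneous time-resolved fluorescence cAMP detection after 1hr, expressed as 665/615 nm ratio.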
# [16] = target: D(2) dopamine receptor (Homo sapiens) (UniProt P14416); test: Dopamine D2 receptor (DRD2) small molecule agonists, cell-based qHTS assay (AID 1963594); details: HEK293-DRD2 cAMP HTRF, agonist mode, 30 min; series mostly up to 92.4 µM; note: nearly all actives have a fitted effect of over 35% in size
# Sequence of D(2) dopamine receptor (Homo sapiens) (P14416 whole entry, looked up): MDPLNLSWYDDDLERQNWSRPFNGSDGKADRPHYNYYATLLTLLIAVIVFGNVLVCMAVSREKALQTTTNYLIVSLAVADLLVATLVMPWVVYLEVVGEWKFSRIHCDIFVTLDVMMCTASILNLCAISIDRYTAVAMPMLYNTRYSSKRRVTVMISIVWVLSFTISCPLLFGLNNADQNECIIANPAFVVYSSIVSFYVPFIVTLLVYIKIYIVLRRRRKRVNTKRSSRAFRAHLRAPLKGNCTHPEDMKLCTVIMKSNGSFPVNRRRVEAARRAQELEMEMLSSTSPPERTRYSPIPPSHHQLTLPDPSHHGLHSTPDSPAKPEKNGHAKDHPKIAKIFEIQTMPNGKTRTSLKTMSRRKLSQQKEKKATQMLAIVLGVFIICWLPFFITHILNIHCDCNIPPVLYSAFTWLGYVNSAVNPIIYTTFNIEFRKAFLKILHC
# Method in brief: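 cAMP accumulation in DRD2-HEK293 cells measured by HTRF after 1 h detection; compounds added 10 min before NKH477 (200nM […]) forskolin-analogue stimulation, 30 min at room temperature, with Ro20-1724 present at 0.1 mM final.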
# [17] = p53 small molecule agonists, cell-based qHTS assay: qHTS cell viability counter screen (AID 1963581); details: p53RE-bla HCT-116 viability, ATP luminescence, 16 h; series mostly up to 66 µM; note: nearly all actives have a fitted effect of over 45% in size
# Method in brief: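 Viability was counter-screened in parallel with the p53 agonist reporter by measuring intracellular ATP luminescence in the same HCT-116 p53RE-bla wells after 16 h compound treatment at 37 C.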
# [18] = target: Beta-2 adrenergic receptor (Homo sapiens) (UniProt P07550); test: Adrenergic beta2 receptor (ADRB2) small molecule agonists, cell-based qHTS assay (AID 1963593); details: CHO-ADRB2 cells, cAMP HTRF, 30 min; series mostly up to 92.4 µM;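 note: CHO cells stably overexpressing human ADRB2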
# Method in brief: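 CHO cells stably over-expressing ADRB2 were plated overnight at 37C, then dosed with compounds plus a stimulation mix containing 100uM IBMX and 25uM Ro-20-1724 for 0.5hr at room temperature. cAMP was measured by HTRF competition, 1hr.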
# [19] = target: D(2) dopamine receptor (Homo sapiens) (UniProt P14416); test: Dopamine D2 receptor (DRD2) small molecule antagonists, cell-based qHTS assay (AID 1963595; active = well fitted inhibition curve with a large enough effect in the signal ratio in the repeat runs, with a control signal flat; the % refers to the signal ratio); details: HEK293-DRD2 cAMP HTRF antagonist mode; series mostly up to 92.4 µM
# Method in brief: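 Antagonist mode in DRD2-HEK293 cells: after compound addition with 0.1 mM Ro20-1724, cells received quinpirole (12 nM) and NKH477 (200 nM) for 30 min at room temperature; HTRF cAMP read after 1 h detection.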
# [20] = p53 small molecule agonists, cell-based qHTS assay with rat liver microsomes (AID 1963578); details: HCT-116 p53RE-bla, beta-lactamase ratio, 16 h; series mostly up to 66 µM
# Method in brief: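 p53RE-bla cells were exposed to compounds together with rat liver microsomes (0.5 mg/mL final) and NADPH (0.5 mg/mL final) for 16 h at 37 C, then read by LiveBLAzer beta-lactamase fluorescence after 2 h at room temperature.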
Structure (SMILES),Potency [1],Potency [2],Potency [3],Potency [4],Potency [5],Potency [6],Potency [7],Potency [8],Potency [9],Potency [10],Potency [11],Potency [12],Potency [13],Potency [14],Potency [15],Potency [16],Potency [17],Potency [18],Potency [19],Potency [20]
COCC(C)N(C(=O)CCl)c1c(C)csc1C (stereo not given),68.6 µM (active),inactive,inactive,inactive,inactive,inactive,inactive,inactive,inactive,inactive,inactive,inactive,inactive,inactive,inactive,inactive,,,,
CN(C)C1CSSSC1,61.1 µM (active),inactive,inactive,inactive,,inactive,inactive,,inactive,inactive,inactive,inactive,inactive,,inactive,inactive,inactive,inactive,inactive,
CC(C)(C)c1ccc(OP(=O)(Oc2ccccc2)Oc2ccccc2)cc1,inactive,inactive,inactive,inactive,inactive,inactive,,inactive,8.45 µM (active),,inactive,inactive,inactive,inactive,inactive,inactive,inactive,,inactive,
C=C(C)CN(CC)c1c([N+](=O)[O-])cc(C(F)(F)F)cc1[N+](=O)[O-],54.5 µM (active),inactive,inactive,inactive,inactive,inactive,inactive,inactive,,inactive,inactive,inactive,inactive,,inactive,inactive,inactive,,inactive,
Cc1c(F)c(F)c(COC(=O)C2C(/C=C(\Cl)C(F)(F)F)C2(C)C)c(F)c1F (stereo not given),30.6 µM (active),inactive,inactive,inactive,,inactive,inactive,,inactive,inactive,inactive,inactive,,inactive,inactive,,inactive,,inactive,inactive
CS/C(C)=N/OC(=O)N(C)SN(C)C(=O)O/N=C(\C)SC,68.6 µM (active),inactive,inactive,inactive,,inactive,inactive,inactive,inactive,43.6 µM (active),inactive,inactive,inactive,inactive,inactive,inactive,inactive,inactive,inactive,
O=C(CBr)Nc1ccc(Cl)cc1C(=O)c1ccccc1F,inactive,inactive,inactive,inactive,inactive,,,,inactive,,,inactive,inactive,,inactive,inactive,,inactive,inactive,inactive
Cc1cc(SCc2sc(-c3ccc(C(F)(F)F)c(F)c3)nc2C)ccc1OCC(=O)O,61.1 µM (active),inactive,inactive,inactive,inactive,inactive,,,42.1 µM (active),,,inactive,,,inactive,,inactive,,inactive,
COc1cc(CC(C)N)cc(OC)c1OC (stereo not given),inactive,inactive,inactive,inactive,,inactive,inactive,inactive,0.228 µM (active),0.265 µM (active),inactive,inactive,inactive,inactive,,,inactive,,inactive,inactive
CCNP(=S)(OC)O/C(C)=C/C(=O)OC(C)C (stereo not given),inactive,inactive,inactive,inactive,,inactive,inactive,inactive,inactive,inactive,inactive,inactive,inactive,inactive,inactive,inactive,inactive,inactive,inactive,
Cc1c(COC(=O)[C@@H]2[C@H](/C=C(\Cl)C(F)(F)F)C2(C)C)cccc1-c1ccccc1,53.2 µM (active) and 27.2 µM (active),inactive,inactive,inactive,inactive,,inactive,,inactive,38 µM (active) and inactive,inactive,,inactive,inactive,inactive,inactive,,,inactive,inactive
Clc1ccc(Oc2ccccc2)cc1,inactive,inactive,inactive,inactive,,inactive,,inactive,,inactive,inactive,inactive,inactive,inactive,inactive,inactive,inactive,inactive,,inactive
CN1C[C@H](CNC(=O)OCc2ccccc2)C[C@@H]2c3cccc4c3c(cn4C)C[C@H]21,inactive,inactive,inactive,inactive,,inactive,inactive,inactive,,,,,inactive,,,inactive,inactive,,,inactive
Nc1ccc(N=Nc2ccccc2)cc1,10.9 µM (active),inactive,inactive,inactive,inactive,,inactive,inactive,inactive,inactive,,inactive,,,,,,,inactive,inactive
S=C=NCc1ccccc1,27.6 µM (active),inactive,inactive,inactive,,,inactive,inactive,inactive,,inactive,inactive,inactive,inactive,inactive,inactive,inactive,,inactive,inactive
